From PubChem BioAssay (NCATS)
Records with an inconclusive call do not appear. The source made the active and inactive calls. Unless noted, calls follow the shape of the dose curve; as a rule, active = well fitted curve in the direction sought with a large enough effect; inconclusive = small, poorly fitted or top-dose-only effect, or another doubt; inactive = no such curve, though single readings can be large; an effect the other way counts as inactive or inconclusive.

Experiments:
[1] = qHTS assay for small molecule disruptors of the mitochondrial membrane potential - 1 hr assay (AID 651754; calls by dose curve; also: % is scaled to controls: 0 for no effect and ±100 for the full control effect; nearly all actives have a fitted effect of over 35% in size)
Procedure, shortened: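 HepG2 cells, attached overnight at 37C, were exposed to compound or DMSO vehicle for 1 hr at 37C, 5% CO2, then stained with Mito-MPS dye for 30 min. Red aggregate versus green monomer fluorescence reports membrane potential.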

[2] = qHTS assay for small molecule disruptors of the mitochondrial membrane potential - 5 hr assay (AID 651755; calls by dose curve; also: % is scaled to controls: 0 for no effect and ±100 for the full control effect; nearly all actives have a fitted effect of over 40% in size)
Procedure, shortened: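 HepG2, 2,000 cells/well, overnight attach; cpd or DMSO 5 hr, 37C/5% CO2; Mito-MPS 30 min 37C; fluor 490/535 + 540/590 nm.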

[3] = molecular target: Tumor necrosis factor (Homo sapiens) (UniProt P01375); assay: qHTS assay to identify small molecules that stimulate Tumor Necrosis Factor-alpha (TNF-alpha) secretion (AID 651757; active = well fitted curve in the direction sought with a large enough effect in the signal ratio; the % refers to the signal ratio; also: 0% is about no effect)
Procedure, shortened: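 THP-1 cells were exposed to compounds for 17 hrs at 37 C, after which secreted TNF-alpha was measured by homogeneous HTRF (TR-FRET) using cryptate- and XL665-labeled anti-TNF-alpha antibodies, read after 3 hr at room temperature.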

[4] = qHTS assay for environmental chemicals that activate the Aryl hydrocarbon Receptor (AhR) signaling pathway (AID 651777); details: 1A2-DRE human hepatoma cells, luciferase, 24 h; activation: active compounds read high; also: % of control where 0% means no effect; nearly all actives have a fitted effect of over 15% in size
Procedure, shortened: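 Luminescence read-out: One-Glo added for 30 min at RT after 24 hr compound treatment (37 C, 5% CO2) of human hepatoma cells expressing a DRE/CYP1A2 promoter–luciferase reporter; increased signal indicates AhR activation.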

[5] = molecular target: Peroxisome proliferator-activated receptor alpha (Homo sapiens) (UniProt Q07869); assay: qHTS assay for small molecule agonists of the peroxisome proliferator-activated receptor alpha (PPARalpha) signaling pathway (AID 651778); details: PathHunter PPARalpha complementation, chemiluminescence, 6 h; active compounds read high; also: % of control where 0% means no effect
Procedure, shortened: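 Chemiluminescence from complemented enzyme reported PPARalpha activation in cells after 6 hr of compound treatment at 37 C. The detection reagent was incubated for 60 min at room temperature, and compounds were scored as agonists.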

[6] = molecular target: Nuclear receptor ROR-gamma (Homo sapiens) (UniProt P51449); assay: qHTS assay for small molecule antagonists of the retinoid-related orphan receptor gamma (ROR-gamma) signaling pathway (AID 651802); also: series mostly up to about 92 µM; % is scaled to controls: 0 for no effect and ±100 for the full control effect; nearly all actives have a fitted effect of over 60% in size
Procedure, shortened: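 CHO cells carrying TET-inducible ROR-gamma and an ROR response element–luciferase reporter were exposed to compound, then induced with doxycycline. After 16hr at 37C, luminescence was read; lower signal indicates antagonism.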

[7] = qHTS assay for small molecule agonists of the antioxidant response element (ARE) signaling pathway measured by Nrf2-dependant transcriptional activity (AID 720636; active = well fitted curve in the direction sought with a large enough effect in the repeat runs; an effect the other way counts as inactive or inconclusive;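 also: HepG2 cells with an ARE-driven luciferase reporter; % of control where 0% means no effect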)
Procedure, shortened: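 HepG2 ARE-luc reporter line, 1% dialyzed FBS; 6 hr attachment at 37 C, compound pinned in, 16 hr at 37 C/5% CO2; ONE-Glo, 30 min RT, luminescence read.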

[8] = qHTS assay for small molecule antagonists of the retinoid-related orphan receptor gamma (ROR-gamma) signaling pathway - cell viability counter screen (AID 720652; active = well fitted curve in the direction sought with a large enough effect in the repeat runs; an effect the other way counts as inactive or inconclusive;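 also: series mostly up to about 92 µM; compound exposure lasted 16 hr before ATP read; % is scaled to controls: 0 for no effect and ±100 for the full control effect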)
Procedure, shortened: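 Counter screen in CHO cells carrying TET-inducible ROR-gamma and an ROR response element-luciferase reporter; cells plated 5 hr, compound pinned, doxycycline added, then 16 hr at 37 C. Viability read as intracellular ATP by CellTiter-Glo luminescence.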

[9] = qHTS assay for small molecule agonists of the antioxidant response element (ARE) signaling pathway measured by Nrf2-dependant transcriptional activity - cell viability counter screen (AID 720653; active = well fitted curve in the direction sought with a large enough effect in the repeat runs; an effect the other way counts as inactive or inconclusive; also: % is scaled to controls: 0 for no effect and ±100 for the full control effect); details: ARE-bla HepG2 viability, CellTiter-Glo ATP luminescence, 16 h; active compounds read low
Procedure, shortened: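 Cytotoxicity counter screen: intracellular ATP quantified by CellTiter-Glo luminescence in the same ARE-bla HepG2 plates, after 16 h compound exposure and a 2 h beta-lactamase substrate step.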

[10] = qHTS assay for cell viability of HEK293 cells (AID 743288); details: ATP luminescence (CellTiter-Glo), 18 h, active compounds read low; also: % is scaled to controls: 0 for no effect and ±100 for the full control effect; nearly all actives have a fitted effect of over 50% in size
Procedure, shortened: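 Environmental chemicals tested in qHTS format against parental HEK293 cells; 18 h treatment, 37 C; read-out ATP luminescence (CellTiter-Glo), 30 min RT development.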

[11] = qHTS assay for cell viability of the p53RE-bla HCT-116 cell line (AID 743292); also: % is scaled to controls: 0 for no effect and ±100 for the full control effect; nearly all actives have a fitted effect of over 55% in size
Procedure, shortened: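 Luminescent ATP quantitation (CellTiter-Glo) served as the viability read-out; reagent was added after 16 h compound exposure at 37 C and read after 30 min at room temperature. Cells: p53RE-bla HCT-116, 4,000 per well.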

[12] = molecular target: Nuclear receptor subfamily 1 group I member 2 (Rattus norvegicus) (UniProt Q9R1A7); assay: qHTS assay for small molecule activators of the rat pregnane X receptor (rPXR) signaling pathway (AID 651751; call rule not given here; also: 0% is about no effect); details: rPXR reporter cells, luciferase (One-Glo), 24 h
[13] = qHTS assay for small molecule activators of the human pregnane X receptor (PXR) signaling pathway (AID 720659; call rule not given here; also: 0% is about no effect)

Chain of Nuclear receptor ROR-gamma (Homo sapiens) (P51449 whole entry, looked up): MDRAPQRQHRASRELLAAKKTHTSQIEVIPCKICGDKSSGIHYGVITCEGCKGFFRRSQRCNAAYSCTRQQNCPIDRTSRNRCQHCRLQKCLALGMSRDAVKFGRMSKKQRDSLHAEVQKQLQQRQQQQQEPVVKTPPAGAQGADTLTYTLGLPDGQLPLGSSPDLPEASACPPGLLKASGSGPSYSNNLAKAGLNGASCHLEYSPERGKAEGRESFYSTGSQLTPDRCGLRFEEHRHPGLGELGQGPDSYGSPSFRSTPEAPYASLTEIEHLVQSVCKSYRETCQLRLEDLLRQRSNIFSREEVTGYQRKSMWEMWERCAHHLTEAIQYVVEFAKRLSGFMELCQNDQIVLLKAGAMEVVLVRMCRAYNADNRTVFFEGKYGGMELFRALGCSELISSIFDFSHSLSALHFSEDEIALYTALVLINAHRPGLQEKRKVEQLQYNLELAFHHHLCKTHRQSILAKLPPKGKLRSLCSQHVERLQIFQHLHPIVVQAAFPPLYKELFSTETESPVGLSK
Chain of Peroxisome proliferator-activated receptor alpha (Homo sapiens) (Q07869 whole entry, looked up): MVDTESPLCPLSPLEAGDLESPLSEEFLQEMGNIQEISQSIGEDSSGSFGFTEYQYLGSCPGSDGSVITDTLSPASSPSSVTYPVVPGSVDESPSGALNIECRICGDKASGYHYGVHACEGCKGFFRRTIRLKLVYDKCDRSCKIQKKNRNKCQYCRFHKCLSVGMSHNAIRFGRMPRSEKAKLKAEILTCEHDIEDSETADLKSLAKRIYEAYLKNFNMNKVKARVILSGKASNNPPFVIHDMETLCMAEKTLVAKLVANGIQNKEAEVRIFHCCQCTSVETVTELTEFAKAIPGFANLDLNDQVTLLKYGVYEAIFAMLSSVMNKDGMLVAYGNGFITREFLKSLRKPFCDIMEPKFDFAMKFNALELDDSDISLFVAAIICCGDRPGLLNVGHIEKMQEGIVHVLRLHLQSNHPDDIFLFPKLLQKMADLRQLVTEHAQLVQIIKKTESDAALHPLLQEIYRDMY
Chain of Tumor necrosis factor (Homo sapiens) (P01375 whole entry, looked up): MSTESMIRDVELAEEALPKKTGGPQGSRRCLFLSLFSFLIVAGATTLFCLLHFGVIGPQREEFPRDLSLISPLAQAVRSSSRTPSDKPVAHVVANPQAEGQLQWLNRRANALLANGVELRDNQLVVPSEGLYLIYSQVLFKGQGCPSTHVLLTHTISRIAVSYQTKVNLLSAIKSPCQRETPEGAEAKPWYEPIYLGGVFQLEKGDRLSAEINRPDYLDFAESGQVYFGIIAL
Chain of Nuclear receptor subfamily 1 group I member 2 (Rattus norvegicus) (Q9R1A7 whole entry, looked up): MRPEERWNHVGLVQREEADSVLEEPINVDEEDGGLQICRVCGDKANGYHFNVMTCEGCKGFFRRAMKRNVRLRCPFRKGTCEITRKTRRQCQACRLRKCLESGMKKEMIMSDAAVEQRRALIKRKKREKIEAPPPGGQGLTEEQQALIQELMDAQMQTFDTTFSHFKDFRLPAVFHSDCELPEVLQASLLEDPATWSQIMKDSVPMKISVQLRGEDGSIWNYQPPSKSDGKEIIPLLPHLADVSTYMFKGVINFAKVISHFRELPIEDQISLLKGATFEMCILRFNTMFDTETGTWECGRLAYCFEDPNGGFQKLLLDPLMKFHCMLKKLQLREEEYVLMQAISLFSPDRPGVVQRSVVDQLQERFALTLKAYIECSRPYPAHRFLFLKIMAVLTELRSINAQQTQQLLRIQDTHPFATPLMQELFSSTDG

CC(O)CC(C)O (centres undefined)
inactive: Potency [1] | Potency [2] | Potency [3] | activation [4] -0.953% | max response [5] -0.949% | Potency [6] | outcome [7] | Potency [8] | max response [9] -7.28% | max response [10] 7.82% | Potency [11] | max response [12] 6.25% | outcome [13]

C[C@@H]1CC2(OC[C@]3(C)O[C@H]23)O[C@H]2C[C@@]3(C)[C@@H]4CC[C@H]5C(C)(C)C(O[C@@H]6OC[C@@H](O)[C@H](O)[C@H]6O)CC[C@@]56C[C@@]46CC[C@]3(C)[C@@H]12 (some centres undefined)
inactive: Potency [1] | Potency [2] | Potency [3] | activation [4] -1.5% | max response [5] 0.712% | Potency [6] | outcome [7] | Potency [8] | max response [9] -3.07% | max response [10] -22.4% | Potency [11] | max response [12] 2.43% | outcome [13]

COc1ccc(OC)cc1
inactive: Potency [1] | Potency [2] | Potency [3] | activation [4] 0.641% | max response [5] -4.92% | Potency [6] | outcome [7] | Potency [8] | max response [9] 4.82% | max response [10] -1.36% | Potency [11] | max response [12] 2.22% | outcome [13]

CC(=O)OCc1ccco1
inactive: Potency [1] | Potency [2] | Potency [3] | activation [4] 1.48% | max response [5] -0.503% | Potency [6] | outcome [7] | Potency [8] | max response [9] -8.3% | Potency [11] | max response [12] -1.61% | outcome [13]

CCc1ccccc1
inactive: Potency [1] | Potency [2] | Potency [3] | activation [4] 3.73% | max response [5] -3.6% | Potency [6] | outcome [7] | Potency [8] | max response [9] -7.67% | max response [10] -3.72% | Potency [11] | max response [12] -0.471% | outcome [13]

C/C=C1\CC2C=CC1C2 (centres undefined)
inactive: Potency [1] | Potency [2] | Potency [3] | activation [4] -0.171% | max response [5] -5.32% | Potency [6] | outcome [7] | Potency [8] | max response [10] 9.62% | Potency [11] | max response [12] 0.0305% | outcome [13]

Cc1cccc(C(=O)O)c1
inactive: Potency [1] | Potency [2] | Potency [3] | activation [4] 0.807% | max response [5] -3.59% | Potency [6] | outcome [7] | Potency [8] | max response [10] 2.24% | Potency [11] | max response [12] -5.92% | outcome [13]

O=[N+]([O-])c1cccc(Cl)c1
inactive: Potency [1] | Potency [2] | Potency [3] | activation [4] 0.317% | max response [5] -3.34% | Potency [6] | outcome [7] | Potency [8] | max response [9] -6.97% | max response [10] -0.245% | Potency [11] | max response [12] 0.107% | outcome [13]

CCC(C)(C)C(=O)O
inactive: Potency [1] | Potency [2] | Potency [3] | activation [4] 0.179% | max response [5] -5.15% | Potency [6] | outcome [7] | Potency [8] | max response [9] -0.295% | Potency [11] | max response [12] 5.04% | outcome [13]

CNC(=O)c1ccccc1
inactive: Potency [1] | Potency [2] | Potency [3] | activation [4] -0.192% | max response [5] -1.17% | Potency [6] | outcome [7] | Potency [8] | max response [9] -3.92% | max response [10] 8.06% | Potency [11] | max response [12] -4.07% | outcome [13]

Cc1ccccc1Br
inactive: Potency [1] | Potency [2] | Potency [3] | activation [4] -0.782% | max response [5] -3.06% | Potency [6] | outcome [7] | Potency [8] | max response [9] -8.12% | max response [10] -0.991% | Potency [11] | max response [12] -1.24% | outcome [13]

C=CCn1c(=O)n(CC=C)c(=O)n(CC=C)c1=O
inactive: Potency [1] | Potency [2] | Potency [3] | activation [4] 0.438% | max response [5] -0.851% | Potency [6] | outcome [7] | Potency [8] | max response [9] -13.5% | max response [10] 8.26% | Potency [11] | max response [12] 4.89% | outcome [13]

NC(=O)c1ccccc1[N+](=O)[O-]
inactive: Potency [1] | Potency [2] | Potency [3] | activation [4] -0.127% | max response [5] -0.939% | Potency [6] | outcome [7] | Potency [8] | max response [9] -0.414% | Potency [11] | max response [12] -1.43% | outcome [13]
